Laboratory results taken from PubChem BioAssay.
Active and inactive are the calls of the source. Unless noted, the rule behind the calls is not given here.

Assays:
[1] = tested on: Wnt5a (protein binding on small-molecule microarray); experiment: Wnt5a binders on small-molecule microarray, primary screen, biophysical, 635/667 nm fluorescence (AID 1142); details: 635 nm fluorescence, higher = more signal;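 note: fluorescence read at 667 nm with signal to noise per printed feature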
[2] = cell viability in Huh7 cells, primary screen, cytotoxicity control for HCV replication inhibitor project, CellTiter-Glo luminescence, basal, 48 h (AID 1143); details: Huh7 HCV replicon, higher = more signal, called active from +8 up or from −8 down;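 note: Huh7 hepatoma cells carrying a hepatitis C replication reporter with no stimulus; test concentration not given here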
[3] = P. aeruginosa biofilm formation inhibitors, primary screen, PAO1 strain, BacTiter-Glo luminescence, LB-PBS (AID 1144); details: 12 h, higher = more signal
[4] = CREB reporter modulators without forskolin, primary screen, cell-based, PC12, CRE-LacZ reporter, unstimulated (AID 1145); details: no forskolin, luminescence, 4.5 h, higher = more signal, called active from +8 up or from −8 down
[5] = CREB reporter modulators under forskolin, primary screen, cell-based, PC12, CRE-LacZ reporter, forskolin-stimulated (AID 1146); details: luminescence, 4.5 h, higher = more signal, called active from +8 up or from −8 down;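 note: PC12 cells with 6xCRE LacZ reporter stimulated by forskolin 10 µM; beta-galactosidase reporter signal reflecting CREB driven transcription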
[6] = target: Streptavidin (Streptomyces avidinii) (UniProt P22629); experiment: streptavidin binders on small-molecule microarray, primary screen, artefact control for SMM compound annotation, biophysical, 635/667 nm fluorescence (AID 1147); details: streptavidin binding, higher = more signal;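 note: signal reflects streptavidin binding to arrayed compounds as a control protein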
[7] = small-molecule binders of probe aInhba, primary screen, biochemical, small-molecule microarray, 635/667 nm fluorescence (AID 1148); details: higher = more signal;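 note: score merges 667nm spot fluorescence with signal-to-noise for antibody binding to printed compounds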
Torsin-1A (Homo sapiens) [8] = target: Torsin-1A (Homo sapiens) (UniProt O14656); experiment: torsin A binders from cell lysate, primary screen, small-molecule microarray, wild-type, 635/667 nm (AID 1149); details: COS7 hTOR1A-WT lysate, 635 nm fluorescence, higher = more signal
Torsin-1A (Homo sapiens) [9] = target: Torsin-1A (Homo sapiens) (UniProt O14656); experiment: small-molecule binders of mutant TOR1A in lysate, primary screen, cell lysate, small-molecule microarray, COS7 lysate, 635/667 nm fluorescence (AID 1150); details: COS7 hTOR1A mutant lysate, 635 nm fluorescence, higher = more signal;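 note: score pools 667 nm emission and signal to noise measuring lysate protein binding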
[10] = tested on: Sonic hedgehog protein (Shh); experiment: small-molecule binders of Shh protein, primary screen, biochemical, small-molecule microarray, 635/667 nm fluorescence (AID 1151); details: small-molecule microarray binding, 635 nm fluorescence; higher = more signal;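 note: Shh protein binding to compounds spotted on small-molecule microarray slides; score combines spot fluorescence intensity with signal-to-noise across triplicate slides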

Chain of Torsin-1A (Homo sapiens) (O14656 whole entry, looked up): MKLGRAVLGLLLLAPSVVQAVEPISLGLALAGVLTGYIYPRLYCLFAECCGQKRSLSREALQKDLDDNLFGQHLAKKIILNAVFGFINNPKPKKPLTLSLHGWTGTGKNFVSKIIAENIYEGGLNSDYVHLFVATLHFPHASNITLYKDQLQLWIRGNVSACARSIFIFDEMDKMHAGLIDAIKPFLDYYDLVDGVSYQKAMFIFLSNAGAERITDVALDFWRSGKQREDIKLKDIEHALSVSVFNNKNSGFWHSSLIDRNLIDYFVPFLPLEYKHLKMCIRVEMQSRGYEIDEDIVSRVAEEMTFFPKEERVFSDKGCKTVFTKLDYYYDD
Chain of Streptavidin (Streptomyces avidinii) (P22629 whole entry, looked up): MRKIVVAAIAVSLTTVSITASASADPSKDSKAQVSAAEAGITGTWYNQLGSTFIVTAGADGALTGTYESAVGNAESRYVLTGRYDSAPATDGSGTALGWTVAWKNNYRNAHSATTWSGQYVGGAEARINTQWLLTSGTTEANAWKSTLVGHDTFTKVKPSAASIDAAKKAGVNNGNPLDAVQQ

| SMILES | composite z-score [1] | z-score [2] | z-score [3] | z-score [4] | z-score [5] | composite z-score [6] | composite z-score [7] | composite z-score (Torsin-1A (Homo sapiens) [8]) | composite z-score (Torsin-1A (Homo sapiens) [9]) | composite z-score [10] |
| --- | --- | --- | --- | --- | --- | --- | --- | --- | --- | --- |
| [N-]=[N+]=NCc1ccccc1C[C@@]1(C(N)=O)N=C(c2ccc(OCCCO)cc2)O[C@@H]1c1ccccc1N=[N+]=[N-] | 0.336 | -3.18 (inactive) | 1.33 (inactive) | 1.01 (inactive) | -0.626 (inactive) | 1.31 | -0.145 | 0.369 | 0.409 | -0.455 |
| O=C1OC[C@@H](c2ccccc2)n2cc(/C=C/c3ccccc3)cc21 | 0.044 | -4.14 (inactive) | 0.927 (inactive) | 9.55 (active) | -0.54 (inactive) | 0.723 | -0.0933 | -1.43 | -0.565 | 0.319 |
| Cc1ccc(S(=O)(=O)N2[C@@H](c3ccccc3)C(C(=O)O)=CC[C@H]2c2ccc(F)cc2)cc1 | 0.148 | -1.85 (inactive) | -0.8 (inactive) | -0.676 (inactive) | 0.398 (inactive) | 1.4 | 0.0403 | 1.33 | 1.64 | 0.193 |
| C=CCOC(=O)[C@@H]1[C@H]2C(=O)O[C@H](c3ccccc3)[C@H](c3ccccc3)N2[C@H](c2ccc(OCCOC(=O)[C@H]3C[C@H]4C(=O)N[C@@H](CCCCN(C)C)C(=O)N4[C@H]3c3cccc(OCCO)c3)cc2)[C@@]12C(=O)Nc1ccccc12 | -0.234 | 0.132 (inactive) | -0.306 (inactive) | -0.394 (inactive) | -0.647 (inactive) | 1.61 | -0.141 | 1.2 | 0.824 | 0.769 |
| Cc1ccc(S[C@]2(C(=O)NCc3ccccc3)CC(=O)N(Cc3ccccc3C(F)(F)F)[C@@H]2c2ccc(CO)cc2I)cc1 | -0.264 | -1.5 (inactive) | 1.59 (inactive) | 1.06 (inactive) | 2.24 (inactive) | -0.464 | 0.144 | -0.545 | -0.45 | -0.26 |
| CC1C2C(CCCO)=CC(C3C(=O)N(C)C(=O)C23)N1Cc1cccc(OC(F)(F)F)c1 (stereo not given) | 0.164 | -0.293 (inactive) | 0.403 (inactive) | -0.0142 (inactive) | -0.733 (inactive) | 2.22 | 0.143 | 0.76 | 1.47 | 0.113 |
| COc1cccc(C)c1NC(=O)O[C@H]1[C@H](OC(=O)Nc2ccccc2-c2ccccc2)[C@@H](OC(=O)Nc2ccccc2-c2ccccc2)[C@@H](OC)O[C@@H]1CO | 0.933 | -5.6 (inactive) | -0.325 (inactive) | 1.13 (inactive) | -1.05 (inactive) | 1 | 0.179 | 0.631 | 1.23 | 0.457 |
| COC(=O)[C@@]1(Cc2ccc(F)cc2)[C@H]2c3cc(C(=O)N4CCCC4)n(Cc4ccc(OC(F)(F)F)cc4)c3C[C@H]2CN1C(=O)c1ccccc1 | -0.0554 | -0.0066 (inactive) | -0.679 (inactive) | -0.185 (inactive) | 0.137 (inactive) | -0.203 | 0.0306 | -0.0112 | 0.395 | -1.02 |
| CO[C@H]1O[C@H](CO)[C@@H](OC(=O)Nc2cccc(F)c2)[C@H](OC(=O)c2cc3ccccc3[nH]2)[C@H]1OC(=O)c1cc2ccccc2[nH]1 | -0.363 | -3.31 (inactive) | -1.02 (inactive) | 1.03 (inactive) | -0.679 (inactive) | -0.256 | -0.128 | -0.536 | -0.18 | -0.111 |
| C=CC[C@H](OC(=O)Nc1ccc(SC)cc1)c1ccc(O)c(F)c1 | -0.171 | -0.489 (inactive) | -0.459 (inactive) | 0.31 (inactive) | 5.56 (inactive) | -0.588 | -0.285 | -0.135 | -0.151 | 0.988 |
| COC(=O)[C@]1(Cc2ccccc2CN=[N+]=[N-])N=C(c2ccc(OCCCO)cc2)O[C@@H]1c1ccccc1N=[N+]=[N-] | 0.786 | -5.02 (inactive) | -0.332 (inactive) | 3.72 (inactive) | 0.335 (inactive) | -0.174 | 0.0082 | -0.0005 | -0.147 | 0.336 |
| CN(C)CCCCCCNC(=O)[C@@H]1C[C@@H]2C(=O)N[C@@H](CCCC[N+](C)(C)C)C(=O)N2[C@@H]1c1cccc(OCCO)c1 | 0.144 | -0.966 (inactive) | -0.217 (inactive) | -0.805 (inactive) | -0.416 (inactive) | -0.3 | 0.0569 | 0.327 | -0.284 | -0.371 |
| O=C1O[C@H](c2ccccc2)[C@H](c2ccccc2)N2[C@H]1[C@@H](C(=O)N1CCN(c3ncccn3)CC1)[C@]1(C(=O)Nc3ccc(C#CC4(O)CCCCCC4)cc31)[C@H]2c1ccc(O)cc1 | 0.675 | -2.43 (inactive) | -0.759 (inactive) | -0.258 (inactive) | -0.296 (inactive) | -0.0103 | 0.096 | 0.574 | 0.0774 | 1.93 |
| CC(C)(C)OC(=O)CC[C@]1(C(N)=O)N=C(c2ccc(OCCCO)cc2)O[C@H]1c1ccccc1N=[N+]=[N-] | 0.641 | -0.284 (inactive) | 0.303 (inactive) | 1.05 (inactive) | -0.677 (inactive) | 1.49 | 0.0966 | 0.448 | 0.424 | -0.74 |
